Among the data in PubChem BioAssay AID1117358 (Southern Research Institute, 2015) are outcome values, retold here.

The campaign covered roughly 2,300 compounds. About 160 (7%) were called active. No rule for the calls is given here. Only a sample is shown. Results with a measured potency or affinity are listed apart.

The assay can be described thus: Vero cell cytotoxicity, dose response, cytotoxicity control for Vif-APOBEC3G degradation inhibitor project, Vero cells (AID 1117358). The settings on record: CellTiter-Glo ATP luminescence, 72 h; series mostly up to 40 µM.
As to `CC(C(=O)N1CCOCC1)(c1ccccc1)c1ccccc1`, the outcome was inactive.

For the molecule `COc1ccc(C(C)(C)C)cc1NC(=O)C1C2C=CC(C2)C1C(=O)O` (centres undefined), the molecule was classed as inactive.

In the case of `CC1CCCC(NC(=O)Cn2cc3c(n2)CCCCC3)C1C` (centres undefined), the molecule was classed as inactive.

On to `CCOC(=O)N1CCN(CC(=O)c2ccc3c(c2)CCN3C(C)=O)CC1`, for which the molecule was classed as inactive.

Consider `CCOc1ccc2[nH]c(=O)c(CN(Cc3nnnn3Cc3ccco3)C3CCCCC3)cc2c1`, for which the molecule was classed as inactive.

Regarding `CCOC(=O)c1ccc(NC(=O)CSCc2ccco2)cc1`, the molecule was called inactive.

With `Cc1cc(C)n(CC(O)CN2c3ccccc3Sc3ccccc32)n1` (centres undefined), the molecule was classed as inactive.

For `CCOc1cc(Cl)c(S(=O)(=O)NCc2ccccn2)cc1Cl`, the call was inactive.

Take `COC(=O)COc1ccc(S(=O)(=O)NCc2ccco2)cc1Cl`: the molecule was called inactive.

Consider `O=C(Cn1ncc2c(=O)oc3ccccc3c21)N1CCCc2ccccc21`, for which the molecule was classed as inactive.

On to `CCC(C)NS(=O)(=O)c1ccc(S(=O)(=O)N(CC(=O)Nc2ccccc2)CC2CCCO2)cc1` (centres undefined), for which the outcome was inactive.

Consider `Cc1cccc(C)c1NC(=O)COC(=O)c1cc(-c2cccnc2)nc2ccccc12`, for which the result was inactive.

`CCOC(=O)CC1Sc2ccccc2NC1=O` (centres undefined): the molecule was classed as inactive.

`COc1cc(O)oc1C=Nc1ccccc1`: the molecule was classed as inactive.

For `Cc1ccc(S(=O)(=O)N=Nc2c(O)[nH]c3ccccc23)cc1`, the molecule was called inactive.

`CCOC(=O)C1=C(CSc2nc(C)ccc2C#N)OC(N)=C(C#N)C1c1cccc(OC)c1OC` (centres undefined): the molecule was called inactive.

`Cc1nc(NC(=O)CN2CCOCC2)sc1-c1ccccc1`: the call was inactive.

Consider `O=C(O)CC(C(=O)O)N1C(=O)/C(=C/c2ccc(-c3nc4ccccc4s3)o2)SC1=S` (centres undefined), for which the result was inactive.

Turning to `O=C1CC(c2ccco2)CC(O)=C1C=Nc1ccc(Br)cc1` (centres undefined), the result was inactive.

For the molecule `COc1ccc(OCC(=O)O/N=C(\N)Cc2ccc(Cl)cc2)cc1`, the result was inactive.

Regarding `CCC(=O)Nc1nc2ccc(NC(C)=O)cc2s1`, the outcome was inactive.

Take `CCOC(=O)N1CCC(NC(=O)c2cc3c(C)nc4ccccc4c3o2)CC1`: the molecule was classed as inactive.

For the molecule `CCOC(=O)C1CCN(C(=O)c2ccc(OC)cc2OC)CC1`, the result was inactive.

In the case of `COc1ccc(NC(=O)Nc2cccs2)cc1OC`, the result was inactive.

As for `CCOC(=O)Nc1nnc(-c2ccccc2OC)s1`, the call was inactive.

In the case of `C=CCOC(=O)CN1C(=O)c2ccccc2C1=O`, the call was inactive.

As to `COc1ccc(OC)c(NC(=O)CSc2nnc(CCCO)n2-c2ccccc2)c1`, the molecule was classed as inactive.

Take `CCn1c(SCC(=O)n2c(C)c(C)c3ccccc32)nnc1-c1ccco1`: the molecule was called inactive.

For the molecule `CCOc1ccccc1CNC(=O)Cn1c(=O)oc2ccccc21`, the result was inactive.

Consider `COc1ccccc1N1CCN(C(=O)c2cc(-c3cccs3)on2)CC1`, for which the call was inactive.

For `Cc1ccccc1CS(=O)(=O)Cc1ccc(C(=O)N2CCOCC2)o1`, the molecule was called inactive.

As for `CCOc1cc(C)nc(NCCc2ccc(OC)c(OC)c2)n1`, the molecule was called inactive.

Take `COc1ccc(OC)c(NC(=O)NCc2ccc(F)cc2)c1`: the call was inactive.

Turning to `O=C1c2ccccc2C(=O)N1CCc1csc(-c2ccc(F)cc2)n1`, the molecule was classed as inactive.

For `COc1ccc(Oc2nc(C)cc(C)c2C#N)cc1`, the molecule was classed as inactive.

Turning to `Cc1cc(-c2cc(-c3ccc(Cl)cc3)nc(N)c2C#N)co1`, the outcome was inactive.

`O=[N+]([O-])c1cc(/C=N\Nc2nccs2)ccc1O`: the call was inactive.

For `CC(OC(=O)c1cccs1)C(=O)NCc1ccco1` (centres undefined), the molecule was classed as inactive.

As for `CCc1nc(SCC(=O)Nc2ccc(C(=O)O)cc2)n[nH]1`, the molecule was classed as inactive.

As to `CCc1cccc(NC(=O)Cn2ncn3c(cc4ccccc43)c2=O)c1`, the result was inactive.

Turning to `COCCNC(=O)COc1ccc(Br)cc1Cl`, the outcome was inactive.

Turning to `CSc1cccc(NC(=O)CN(c2cc(C)ccc2C)S(C)(=O)=O)c1`, the result was inactive.

Take `Cn1c(CN2CCOCC2)nc2cc(NC(=O)c3ccc(F)cc3)ccc21`: the call was inactive.

On to `N#Cc1nc(-c2ccco2)oc1N1CCN(c2ccccc2)CC1`, for which the result was inactive.

For the molecule `CCC(C)(C)n1nnnc1C(c1cc2cc(C)ccc2[nH]c1=O)N1CCCc2ccccc21` (centres undefined), the outcome was inactive.

As for `O=C(OCc1ccc(Cl)cc1)c1cnccn1`, the result was inactive.

For `O=C(CSc1nccn1Cc1ccccc1)Nc1nccs1`, the molecule was called inactive.

For the molecule `Cc1ccc(NC(=O)CCC(=O)NNC(=O)COc2cccc3ccccc23)c(C)c1`, the result was inactive.

With `CS(=O)(=O)N(CC(=O)NCc1ccc2c(c1)OCO2)Cc1ccccc1`, the outcome was inactive.

As for `O=C(O)Cc1ccc(C(=O)c2ccccc2)s1`, the result was inactive.

As to `Oc1ccc(/C=N/NC2=NCCCCC2)c(O)c1`, the outcome was inactive.

`Cc1ccc(C)n1Cc1ccc(C(=O)O)cc1`: the result was inactive.

In the case of `CC(=O)C1CCN(Cc2ccccc2)CC1`, the molecule was classed as inactive.

`Cn1cccc1C(=O)NC(=O)COC(=O)CC12CC3CC(CC(Br)(C3)C1)C2`: the result was inactive.

For `O=C(COC(=O)c1cc(-c2ccco2)nc2ccccc12)NCc1ccc2c(c1)OCO2`, the outcome was inactive.

With `Cc1nc(C(=O)N(C)C)nn1-c1cc(Cl)cc(Cl)c1`, the molecule was called inactive.

As for `CCOC(=O)c1ccc(-n2ncc(C(=O)OCC)c2N)cc1`, the call was inactive.

In the case of `Cc1ccc(S(=O)(=O)N2CCC(C(=O)Nc3nnc(-c4ccco4)s3)CC2)cc1`, the result was inactive.

Turning to `CCN(CC)c1ccc(/C=N/n2c(C)cc(C)cc2=O)cc1`, the molecule was called inactive.

As to `CCOc1ccc(Br)cc1/C=N/O`, the result was inactive.

Turning to `CCOc1ccc(N(CC(=O)NC2CCCCC2)S(=O)(=O)c2c(C)noc2C)cc1`, the call was inactive.

Turning to `Cc1onc(-c2ccccc2)c1C(=O)N1CCCc2ccccc21`, the molecule was called inactive.

With `C=CCn1c(SCC(=O)c2cc(C)n(C(C)COC)c2C)nc2sc(C)c(C)c2c1=O` (centres undefined), the call was inactive.

With `CCOC(=O)c1ccc(NS(=O)(=O)c2ccc3c(c2)oc(=O)n3C)cc1`, the outcome was inactive.

For `Cc1nnc(-c2cnn(-c3ccccc3)c2N)n1Cc1cccc(C(F)(F)F)c1`, the call was inactive.

As to `C/C(=C1\SC(N2CCOCC2)=NC1=O)c1ccccc1`, the molecule was called inactive.

Take `Cc1noc(C)c1C(=O)N1CCN(c2ncccn2)CC1`: the molecule was classed as inactive.

Regarding `COc1ccc(NS(=O)(=O)c2cccc(Cl)c2Cl)cc1S(=O)(=O)N1CCCCC1`, the molecule was called inactive.

As for `CCC(=O)N1CCN(c2ccccc2NC(=O)c2cccc(C)c2)CC1`, the molecule was called inactive.

As for `O=C(NCc1ccc(Cl)cc1)c1ccccc1Oc1ccccc1`, the call was inactive.

Take `COC(=O)c1cccc(NC(=O)c2cccc(OC)c2)c1`: the molecule was classed as inactive.

As to `CCC(=O)NNc1ncnc2ccccc12`, the outcome was inactive.

On to `COc1cc2c(cc1NC(=O)COC(=O)Cn1cnc3ccccc31)oc1ccccc12`, for which the molecule was called inactive.

For the molecule `CCOC(=O)N1CCC(Nc2c(-c3ccc(C)cc3)c(=O)c2=O)CC1`, the molecule was called inactive.
